RXFP1 antag: qHTS Assay for Antagonists of the Relaxin Receptor RXFP1. AID 1259400, 2018. HEK293-RXFP1, relaxin-stimulated cAMP HTRF, 30 min; stronger effect = lower value. 350,000 tested, 0.59% active. activity change, negative = inhibition, % at 57.5 µM;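 active = activity change of -60% or lower, but not beyond a set lower limit; inconclusive = change between -60% and -40%, or beyond the set limit; inactive = change above -40%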
Target sequence (Q9HBX9 whole entry, looked up): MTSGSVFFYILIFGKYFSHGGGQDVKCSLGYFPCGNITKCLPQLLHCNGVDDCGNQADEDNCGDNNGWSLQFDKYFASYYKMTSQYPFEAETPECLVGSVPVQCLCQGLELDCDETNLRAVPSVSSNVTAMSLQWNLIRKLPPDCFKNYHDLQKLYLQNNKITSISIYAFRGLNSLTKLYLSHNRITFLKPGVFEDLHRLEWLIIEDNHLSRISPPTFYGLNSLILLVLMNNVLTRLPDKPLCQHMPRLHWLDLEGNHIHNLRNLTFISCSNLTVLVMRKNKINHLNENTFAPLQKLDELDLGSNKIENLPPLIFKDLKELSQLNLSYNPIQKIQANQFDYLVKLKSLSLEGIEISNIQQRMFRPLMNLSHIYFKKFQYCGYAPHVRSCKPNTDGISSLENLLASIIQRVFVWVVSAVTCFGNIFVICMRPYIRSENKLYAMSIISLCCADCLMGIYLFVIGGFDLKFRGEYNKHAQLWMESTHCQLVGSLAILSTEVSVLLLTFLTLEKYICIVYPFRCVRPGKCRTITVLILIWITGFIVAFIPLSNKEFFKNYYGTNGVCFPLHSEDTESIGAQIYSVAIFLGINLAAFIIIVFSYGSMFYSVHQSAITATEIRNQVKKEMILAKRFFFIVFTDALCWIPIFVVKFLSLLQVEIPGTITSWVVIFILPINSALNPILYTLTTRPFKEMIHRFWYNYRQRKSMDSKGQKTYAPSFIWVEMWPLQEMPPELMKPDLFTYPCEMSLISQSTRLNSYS
RXFP1 agonist: qHTS Assay for Agonists of the Relaxin Receptor RXFP1; 370,000 tested, 0.3% active; HEK293T-RXFP1 cAMP TR-FRET, 30 min; response scale: percent of porcine relaxin response, buffer zero; AID 2676, 2010; Relaxin receptor 1 (Homo sapiens), Q9HBX9; Potency, µM (titrated, usually from 57.5 µM), hits mostly activators; note: nearly all actives have a fitted effect of over 60% in size
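Agonist response is measured as cAMP accumulation in an RXFP1-transfected HEK293T line under PDE4 inhibition. Values are scaled between buffer-only and 29 nM porcine relaxin, and EC50s come from standard Hill equation fits.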
gsp antagonist: qHTS for Antagonists of gsp, the Etiologic Mutation Responsible for Fibrous Dysplasia/McCune-Albright Syndrome: qHTS | gsp-mutant cells, cAMP HTRF, 30 min | Potency, µM (highest dose often 76.9 µM), usual class: inhibitors | 340,000 tested, 0.4% active; calls by dose curve; cell line not stated here;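 note: intracellular cAMP measured with PDE inhibitor Ro 20-1724 present during compound exposure; nearly all actives have a fitted effect of over 65% in size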
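Cells, 2000/well, grown 16–24 h in DMEM 10% FBS with 0.5 mg/ml G418, then compounds plus […] (300 uM addition stock), 30 min at 37C. cAMP read by HTRF (cAMP-d2 and anti-cAMP antibody-K in lysis buffer) after 30 min RT.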
PTHR1 ag: qHTS for PTHR1 Agonists: Primary Screen; Potency, µM (top dose mostly 115 µM), most hits filed as activators; 410,000 tested, 0.075% active; HEK293 GP2 PTHR1 cells, GloSensor cAMP luminescence, 1 h; Parathyroid hormone/parathyroid hormone-related peptide receptor (Homo sapiens), Q03431; note: nearly all actives have a fitted effect of over 55% in size
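HEK-293-derived GP2 cells expressing PTHR1 and a GloSensor cAMP reporter, 3,000/well, plated overnight, given luciferin plus IBMX (each 0.5 mM as added) for 1 h at 37 °C, then compound for 1 h at 37 °C. Luminescence was read after 15 min at room temperature.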
gsp agonist: qHTS for Agonist of gsp, the Etiologic Mutation Responsible for Fibrous Dysplasia/McCune-Albright Syndrome: qHTS | gsp mutant cells, cAMP HTRF, 30 min | 340,000 tested, 0.13% active | AID 624287, 2012 | Potency, µM (top dose mostly 76.9 µM), hits mostly activators; active = well fitted activation curve with a large enough effect; inconclusive = small, poorly fitted or top-dose-only effect, or another doubt; inactive = no such curve, though single readings can be large or run the other way; cell line not stated here;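 note: phosphodiesterase inhibitor Ro 20-1724 added with compounds to block cAMP breakdown; nearly all actives have a fitted effect of over 60% in size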
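Cells stably selected in G418 were plated at 2000/well, grown 16-24 hr, then given compounds in DMSO with the PDE inhibitor […] (300 uM solution added) for 30 min at 37C; cAMP was read by HTRF.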
Of the large screens only hits and unclear results are named; the others gave an inactive call; ! = a repeat was not active. Shown are actives, neighbours in structure and some others; about 1% of the full set was active somewhere. Unless noted, calls come from the whole dose curve; as a rule, active = well fitted curve in the direction sought with a large enough effect; inconclusive = small, poorly fitted or top-dose-only effect, or another doubt; inactive = no such curve, though single readings can be large; an effect the other way counts as inactive or inconclusive.

CC(=O)n1cc([C@H]2C=C(C(=O)N3CCN(Cc4ccccc4)CC3)O[C@@H](OCCCCO)C2)c2ccccc21	gsp antagonist 35µM (no result: RXFP1 antag, gsp agonist)
CCCC(=O)N(c1ccc2oc3c(c2c1)CCCC3)S(=O)(=O)c1cc(C)ccc1C	none (no result: RXFP1 antag, gsp antagonist, gsp agonist)
COc1cccc(C(=O)NNC(=O)C(=O)Nc2ccc(C)cc2)c1	none
CCN1C(=O)c2ccccc2C1Nc1cccc(OCCN2CCCCC2)c1 (centres undefined)	none (no result: RXFP1 agonist, gsp antagonist, PTHR1 ag, gsp agonist)
CC(=O)c1ccc(OCC(=O)N2CCCCC2)cc1	none (no result: RXFP1 agonist, gsp antagonist, PTHR1 ag, gsp agonist)
CCOC(=O)c1c(-c2ccc(F)cc2)csc1NC(=O)C1CC=CCC1C(=O)O (centres undefined)	none
CCC(C(=O)NCCCN1CCOCC1)n1c2ccccc2c2nc(=O)cc(C)n21 (centres undefined)	RXFP1 antag -70
COc1ccccc1NC(=O)CCCc1nnc2n(C)c(=O)c3sccc3n12	RXFP1 agonist 4.5µM, gsp agonist 13µM
CCOC(=O)C(=CNc1ccc2c(c1)c1ccccc1n2CC)C(=O)OCC	gsp antagonist 31.6µM
C[C@@H](NC(=O)C(=O)c1c[nH]c2ccccc12)c1ccccc1	none (no result: RXFP1 antag, RXFP1 agonist, gsp agonist)
CC1CC(=O)N(CC(=O)NC2CCCCC2)c2ccccc2S1 (centres undefined)	none
N#Cc1cc2c(=O)n3ccccc3nc2n(CCCN2CCOCC2)c1=O	gsp agonist 35µM
CCNC(=S)NNC(=O)c1cc(-c2cccc(OC)c2)nc2ccccc12	none
COC(=O)/C=C\C(=O)OC	none (no result: RXFP1 agonist, gsp antagonist, PTHR1 ag, gsp agonist)
CC(=O)c1c(C)[nH]c(C(=O)OCc2csc(CC(=O)Nc3ccccc3C)n2)c1C	gsp antagonist 25µM, gsp agonist inconclusive (no result: RXFP1 agonist)
CCC(C)NCCOCCOc1ccc(Cl)c2ccccc12 (centres undefined)	RXFP1 antag -78
Cc1ccc(NC(=O)Cn2cc(S(=O)(=O)N3CCC(C)CC3)c3ccccc3c2=O)c(Br)c1	RXFP1 agonist inconclusive (no result: RXFP1 antag, gsp antagonist, gsp agonist)
O=C(NCC1CCCO1)c1sc(=S)n2c1[nH]c(=O)c1ccc(C(=O)N3CCCCC3)cc12 (centres undefined)	gsp antagonist inconclusive
Cc1ccc(S(=O)(=O)N2CCOCC2)cc1NC(=O)COC(=O)CNC(=O)c1ccccc1	none (no result: RXFP1 antag)
CC1(C)CC(=O)C(C(C2=C(O)CC(C)(C)CC2=O)c2ccc(Br)s2)C(=O)C1 (centres undefined)	RXFP1 antag -99, gsp agonist inconclusive
CCOC(=O)c1c(-c2ccc(-c3ccccc3)cc2)csc1NC(=O)CNCCN(C)C	RXFP1 antag -103
CCn1c(=S)[nH]c2nc3c(cc2c1=O)CCCC3	RXFP1 agonist inconclusive, gsp agonist 8.9µM
COc1ccc(CN2C(=O)c3cccnc3C2=O)cc1S(=O)(=O)N1CCCCC1C (centres undefined)	RXFP1 agonist 7.1µM, gsp agonist 7.1µM
Cc1cc(C)c(NC(=O)CSc2n[nH]c(-c3ccccc3Cl)n2)c(C)c1	none (no result: gsp antagonist, gsp agonist)
O=C(NCc1ccc(F)cc1)c1ccc(CS(=O)Cc2ccc(Cl)cc2)o1 (centres undefined)	none (no result: gsp antagonist, gsp agonist)
CCN(CC)S(=O)(=O)c1ccc(OC)c(NC(=O)COc2ccc3c(C)cc(=O)oc3c2)c1	RXFP1 agonist inconclusive, gsp agonist 8.9µM (no result: RXFP1 antag)
Cc1cc(Nc2cccc(C(F)(F)F)c2)nc2ccc(NC(=O)c3cccnc3)cc12	RXFP1 antag -72 (no result: gsp antagonist, gsp agonist)
Nc1ccccc1-c1n[nH]c(=S)s1	RXFP1 agonist 28µM, gsp agonist inconclusive
C=CCn1c(=O)[nH]c2cc(C(=O)N3CC=C(c4ccccc4)CC3)ccc2c1=O	RXFP1 antag -72
CCn1c(=O)c2sccc2n2c(CCCC(=O)NCc3cccnc3)nnc12	RXFP1 agonist 18µM, gsp agonist inconclusive
Cc1cc(/C=C2\SC(=S)N(C)C2=O)c(C)n1-c1ccccc1O	gsp antagonist 35µM (no result: RXFP1 agonist)
CCCN(CCC)C(=O)C1CCCN(c2ncnc3onc(-c4ccc(F)cc4)c23)C1 (centres undefined)	none (no result: gsp antagonist, gsp agonist)
CCSc1nc(=S)cc(C)[nH]1	RXFP1 antag -75, gsp agonist inconclusive
O=C(Nc1ccccc1)C(c1ccccc1)C1CCCC1 (centres undefined)	RXFP1 antag -70
O=C(CCS(=O)(=O)c1cc(Br)cc2c1N(C(=O)C1CC1)CC2)N1CCN(c2ccc(F)cc2)CC1	none (no result: gsp antagonist, gsp agonist)
CCOC(=O)COc1cc(-n2c(=S)[nH]c3cc(OC)c(OC)cc3c2=O)c(Cl)cc1Cl	gsp antagonist 13µM
Cn1cc(S(=O)(=O)N2CCOCC2)cc1C(=O)Nc1ccc(Cl)c(C(F)(F)F)c1	none (no result: gsp antagonist, gsp agonist)
NNC(=O)c1[nH]c2ccc(Br)cc2c1-c1ccccc1	none
COc1ccccc1CCNC(=O)c1ccc(NC(=O)N2CC(C)Sc3ccccc32)cc1 (centres undefined)	none (no result: gsp antagonist, gsp agonist)
CC(=O)c1ccccc1OCC(O)CN1CCN(CCN2C(=O)c3cccc4cccc(c34)C2=O)CC1 (centres undefined)	gsp antagonist 32µM
Cc1cccc(CS(=O)(=O)c2ncc(Cl)c(C(=O)NCc3ccccc3)n2)c1	RXFP1 antag -62!
O=C(Nc1ccc(Nc2ccccc2)cc1)c1ccco1	RXFP1 antag -80.5
COc1ccc(/C(C)=N/NC(=S)NCCc2ccccc2)c(O)c1	RXFP1 antag -62
O=C(CCCCCNc1nc(=S)[nH]c2ccccc12)NCCc1c[nH]c2ccccc12	gsp agonist inconclusive (no result: RXFP1 antag)
CC(=O)N1CC(=O)N=C1SCC(=O)Nc1nc(-c2ccccc2)c(-c2ccccc2)s1	RXFP1 antag -86
O=C(NCCSc1c[nH]c2ccccc12)c1ccc(Br)o1	none
COc1ccc(CCNC(=O)Cn2ncc3c(C)n(Cc4ccccc4F)c(C)c3c2=O)cc1OC	none (no result: gsp antagonist, gsp agonist)
COc1ccc(CNC(C)C(=O)Nc2ccc3ccccc3c2)cc1OC (centres undefined)	gsp antagonist 11µM
CC(C)c1c(C(=O)N/N=C/c2ccc(OCc3ccccc3)cc2)nnn1-c1nonc1N	gsp agonist inconclusive
COc1ccccc1CN1COc2ccc3c(oc(=O)c4ccccc43)c2C1	RXFP1 agonist 18µM (no result: gsp antagonist, gsp agonist)
CCOC(=O)c1ccc(NC(=O)CSc2nc(C)cc(=O)[nH]2)cc1	none
Fc1ccc(-c2csc3ncnc(N4CCN(c5ccccc5)CC4)c23)cc1	RXFP1 antag -65
COc1ccc(Nc2nc(N3CCCC3)c3ccccc3n2)cc1	none (no result: RXFP1 antag)
Cc1ccc(C)c(N2CCN(C(=O)C3CCCN(c4ncnc5c4nc4n5CCCCC4)C3)CC2)c1 (centres undefined)	RXFP1 antag -83, gsp antagonist inconclusive
COc1ccccc1NC(=O)CSc1nc2ccccc2c2nc(-c3ccccc3)nn12	none (no result: gsp antagonist, gsp agonist)
O=C(C(Br)=Cc1ccccc1)c1ccccc1	RXFP1 antag -91 (no result: RXFP1 agonist)
